Data as given in PubChem BioAssay (NCI).
“And” between values parts separate entries of the source, which are not always exact repeats. Equal entries are not always repeated. The panel holds about 79,000 compounds, 15% with a hit somewhere; the sample as a whole holds those more often. No stated cut-off is given here; in the data, active means growth inhibition above about 70%; inactive means the rest.

Key:
[1] = NCI Yeast Anticancer Drug Screen. Data for the rad50 strain (AID 155);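 further: 0% = growth of vehicle-only cultures of the same strain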; settings: S. cerevisiae rad50 strain growth inhibition, active compounds read high; at 50.0 µM unless noted
In short: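 Growth of the mutant yeast was measured after compound exposure and referenced to vehicle-treated cultures.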

[2] = NCI Yeast Anticancer Drug Screen. Data for the mec2-1 strain (AID 157); settings: S. cerevisiae mec2-1 strain, active compounds read high; at 50.0 µM unless noted
In short: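 mec2-1 yeast strain, carrying an alteration in DNA damage repair or cell cycle control, was exposed to compounds; growth inhibition was measured relative to vehicle-treated controls.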

[3] = NCI Yeast Anticancer Drug Screen. Data for the sgs1 mgt1 strain (AID 161);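 further: 0% = growth of cultures given vehicle only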; settings: S. cerevisiae sgs1 mgt1 strain, active compounds read high; at 50.0 µM unless noted
In short: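 This yeast growth screen uses a strain with defined DNA-repair lesions; compound-treated growth is compared with vehicle-treated growth.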

[4] = NCI Yeast Anticancer Drug Screen. Data for the cln2 rad14 strain (AID 165);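 further: 0% = growth equal to vehicle treated cultures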; settings: S. cerevisiae cln2 rad14 strain, active compounds read high; at 50.0 µM unless noted
In short: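 Yeast carrying cln2 and rad14 alterations (cell cycle control and DNA damage repair) were exposed to compounds. Growth inhibition was measured against vehicle-treated controls.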

[5] = NCI Yeast Anticancer Drug Screen. Data for the bub3 strain (AID 167); settings: S. cerevisiae bub3 mutant strain, active compounds read high; at 50.0 µM unless noted
In short: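 Whole-cell yeast assay. The mutant strain was incubated with compounds, and growth inhibition was determined by comparison with vehicle-treated cells.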

[6] = NCI Yeast Anticancer Drug Screen. Data for the mlh1 rad18 strain (AID 175); settings: S. cerevisiae mlh1 rad18 strain growth inhibition, active compounds read high; at 50.0 µM unless noted
In short: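 Growth inhibition of the yeast strain was measured after compound exposure and expressed relative to vehicle-treated controls. The strain carries defined defects in DNA damage repair.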

Measured: growth inhibition

CCOC(=O)CSC#N
inactive: [1] -2.05% | [2] -0.85% | [3] 1.35% | [4] 7.4% | [5] 21.2% | [6] 2.9%

CC(=O)Oc1ccc2c(c1)[nH]c1c3ccc(OC(C)=O)cc3oc(=O)c21
inactive: [1] -21.4% | [2] -26.9% | [3] -8.05% | [4] 5.8% | [5] -2.85% | [6] -13.7%

O=C1NC(N/N=C\C(O)C(O)C(O)CO)=N/C1=C/c1ccccc1 (stereo not given)
inactive: [1] 16.4% and 33.9% | [2] 18.7% and 29.6% | [3] 3.75% and 32.5% | [4] 16.8% and 16.1% | [5] 12.2% and 32.3% | [6] -9.35% and -5.7%

COC(=O)CC1(C(=O)OC)NC(=O)c2cc(OC)c(Cl)cc2N1 (stereo not given)
inactive: [1] -4.2% | [2] 7.6% | [3] -7.1% | [4] 13.6% | [5] -4.9% | [6] -19.6%

CC(c1cccc(O)c1)N(C)C (stereo not given)
inactive: [1] 5.9% | [2] -2.2% | [3] 0.7% | [4] -10.4% | [5] 1.25% | [6] -3.85%

Cc1cc(C(=O)C(C#N)=Nc2ccc(N(C)C)cc2)c(CN2C(=O)c3ccccc3C2=O)c(=O)n1C
inactive: [1] 22.9% | [2] -12.1% | [3] 19.3% | [4] -28.1% | [5] -6.15% | [6] 5.95%

O=C(O)c1cccc(C(=O)O)c1-c1c(C(=O)O)cccc1C(=O)O
inactive: [1] -5.2% | [2] 17.8% | [3] 7.7% | [4] -80.5% | [5] 7.45% | [6] 4.05%

CC(=Nc1cccc(Cl)c1)c1ccncc1
inactive: [1] -44% | [2] -10.2% | [3] -24.6% | [4] -21.2% | [5] -6.05% | [6] -10.8%

C=CCOC(=O)c1ccc(C(C)C)cc1
inactive: [1] 25.1% | [2] 12% | [3] 9.5% | [4] 7.6% | [5] 8% | [6] 35.6%

N#Cc1c(N2CCCC2)nsc1Nc1ccc(F)cc1
inactive: [1] 2.6% | [2] 2.85% | [3] 0.8% | [4] -16% | [5] 4.4% | [6] -9%

CCOC(=O)C(C)NC(=O)c1ccccc1 (stereo not given)
inactive: [1] 0.25% | [2] -8.5% | [3] -14.6% | [4] -52.2% | [5] 5.5% | [6] 0.75%

CSC(=S)OC(C)CC(C)C (stereo not given)
inactive: [1] 37.6% | [2] -3.95% | [3] 30.7% | [4] -12.1% | [5] 6.95% | [6] 25.5%

CC(O)CNC(=O)C(C)(C)O (stereo not given)
inactive: [1] 36% | [2] 13.6% | [3] 20.7% | [4] 9.65% | [5] 21.8% | [6] 18.9%

COc1cc(C2NC(C(=O)O)CS2)cc(OC)c1OC (stereo not given)
inactive: [1] -22.4% | [2] -14.7% | [3] 0.5% | [4] -19.1% | [5] -9.2% | [6] -5.85%

O=CNNc1nn2cnnc2c2ccccc12
inactive: [1] -1% | [2] 9.95% | [3] -6.55% | [4] 11.9% | [5] -16.6% | [6] 9.6%

Cn1cnc([N+](=O)[O-])c1Sc1ncc[nH]1
inactive: [1] 1.3% | [2] 3.1% | [3] -3.05% | [4] 16.4% | [5] 9.7% | [6] 2.8%

CCOC(=O)c1[nH]c(C)c(/C=N/O)c1C
inactive: [1] 22.9% | [2] -1.8% | [3] 6.65% | [4] 13.6% | [5] 10.1% | [6] 15.2%

Cc1cc(C)cc(N(C2=NCCS2)C2=NCCS2)c1
inactive: [1] 5% | [2] -4.55% | [3] -2.35% | [4] 0.45% | [5] 21.9% | [6] 4.9%

Nc1nc(=S)c2c(ncn2CCO)[nH]1
inactive: [1] -25.1% | [2] -32.2% | [3] 15.3% | [4] 3.4% | [5] -16.1% | [6] 3.85%

CN(O)C(=O)CCC(NC(=O)CCC(N)C(=O)O)C(=O)NCC(=O)O (stereo not given)
inactive: [1] -25.4% | [2] -9.3% | [3] -11.9% | [4] 0.1% | [5] 1.6% | [6] -51.8%

C=C1C(=O)OC2/C=C(\C)C(O)CCC(C)(O)CC(OC(=O)/C(C)=C/C)C12 (stereo not given)
inactive: [1] 2.35% | [2] -5.45% | [3] -3.1% | [4] 17.4% | [5] 3.7% | [6] -1.9%

CCCCCCCCOC(=O)Nc1ccc(S(=O)(=O)NC2CCCCC2)cc1
inactive: [1] 7.05% | [2] -2.9% | [3] 14.1% | [4] 37.8% | [5] 10.8% | [6] 20.6%

CCCC(=O)CC(=O)Nc1ccccc1
inactive: [1] 2.9% | [2] -6.3% | [3] -14.9% | [4] -23.9% | [5] -17.6% | [6] 11.2%

CN(C)c1cccc2c(S(=O)(=O)NCCCNCCN)cccc12
inactive: [1] 7.6% | [2] -18.4% | [3] -20.9% | [4] 24.4% | [5] -21.2% | [6] -6.6%

Cc1nc2ccncc2[nH]1
inactive: [1] -7.7% | [2] -1.3% | [3] -17.4% | [4] 0.05% | [5] -10.6% | [6] -8.2%

O=c1[nH]c(=O)c2nc(-c3cccnc3)cnc2[nH]1
inactive: [1] 2.8% | [2] -0.1% | [3] -9.7% | [4] 1.6% | [5] 0.85% | [6] 7.45%

Cc1cccc(NC(=O)c2ccc(Cl)cc2Cl)c1
inactive: [1] 9.1% | [2] 14.1% | [3] 6.8% | [4] 13.6% | [5] 21.3% | [6] 22.2%

O=C1NC(N2CCOCC2)=N/C1=C\c1cccs1
inactive: [1] -8.45% | [2] 5.05% | [3] 13.2% | [4] 32.3% | [5] 1.05% | [6] -34%

Cc1onc(-c2ccccc2)c1C(C)(O)c1ccccc1 (stereo not given)
inactive: [1] 12.8% | [2] 11.2% | [3] 16.6% | [4] -17.9% | [5] 18.2% | [6] 5.7%

CC(C)(C)NSc1nc2ccccc2s1
inactive: [1] -21.8% | [2] 2.45% | [3] -12.7% | [4] 4.2% | [5] -2.5% | [6] -8.5%

CCN(CC)CCOc1ccc(N2C(=O)c3cc(OC)c(OC)cc3C2=O)cc1
inactive: [1] -23.4% | [2] -19% | [3] -14.9% | [4] 5.25% | [5] -32.1% | [6] -34.5%

COC1=NS(=O)(=O)C2CCCCCCC2O1 (stereo not given)
inactive: [1] 11.1% | [2] -2.85% | [3] 1.15% | [4] -74.2% | [5] 10.6% | [6] -7.4%

COc1cc(/C=C/c2ccc(N(C)C)cc2)oc(=O)c1
inactive: [1] 21.5% | [2] 5.45% | [3] 26.6% | [4] 6.85% | [5] 5.65% | [6] 0.25%

O=C1c2ccccc2C(=O)C1c1ccc2ccccc2n1
inactive: [1] 7.85% | [2] -7.95% | [3] 3.35% | [4] 2.6% | [5] 7.05% | [6] -7.95%

O=C1NCCN1/N=C/c1ccc([N+](=O)[O-])o1
inactive: [1] 26.4% | [2] 9.35% | [3] 37.5% | [4] -29.9% | [5] 14.4% | [6] 25.9%

Cc1cccc2c1/C(=C1/c3ccccc3C(=O)c3cccc(C)c31)c1ccccc1C2=O
inactive: [1] -4.85% | [2] -24.1% | [3] -3.45% | [4] 14.3% | [5] -1.2% | [6] -6.15%

Clc1ccccc1C1SCc2nc3ccccc3n21 (stereo not given)
inactive: [1] 10.8% | [2] -7.85% | [3] 53.2% | [4] 18.9% | [5] 26.4% | [6] 22.6%

COc1ccc2nc3cccc([N+](=O)[O-])c3c(NC(C)CN(C)C)c2c1 (stereo not given)
inactive: [1] 52% | [2] 35.9% | [3] 54.1% | [4] 64.3% | [5] 26.4% | [6] 42.9%

CCCCCCC(O)C[N+](=O)[O-] (stereo not given)
inactive: [1] 0.3% | [2] -28.9% | [3] -11.8% | [4] -5% | [5] -2.75% | [6] -3.9%

O=C1/C(=C/c2cccnc2)SC(=S)N1Cc1ccco1
inactive: [1] 2.7% | [2] -21.1% | [3] -8.85% | [4] 40% | [5] -6.45% | [6] 1.45%
